The results in this text go back to ChEMBL document CHEMBL4513216, “Probing the Open Global Health Chemical Diversity Library for Multistage-Active Starting Points for Next-Generation Antimalarials” (ACS Infect Dis, 2020).

Hit rate of the full screen: of about 68,000 compounds, about 2,700 (4%) showed an effect of 50% or more. The list comes from a sample in which strong results are over-represented; it also holds similar structures and randomly drawn compounds.

This test concerns Plasmodium berghei. Nature of the test: Screen against P. berghei liver stage (PbLuc), transformed with Luciferase, at 2uM. The class given is functional, HepG2. The following applies: tested at 2 uM.
On to `O=C(COc1cccc2c1CCC2=O)NCc1ccccc1Cl`, for which the INHIBITION worked out at -21.15%. In the case of `CN1CCN(C(=O)c2cccn2C)c2ccccc2C1` it was -9.98%; in that of `O=C(CCN1CCC(C(=O)c2cc(F)ccc2F)CC1)NC1CC1`, 34.93%; in that of `Cc1cccc(CN2CCc3ncnc(-c4ccsc4)c3CC2)n1`, -1.33%. Next, `CN(Cc1ncnn1C)C(=O)CCn1ccc2ccccc21`: -2.19%; `COc1ccc(C(C)NC(=O)NCCCn2cncn2)cc1F` (configuration not stated): -40.52%; `COc1ccc(C(=O)N2CCCC(n3nc(C)nc3C)C2)c(OC)c1` (configuration not stated): -42.39%. Next, `O=C(CN1C=Nc2ccccc2S1(=O)=O)NCc1ccccc1`: 33.61%. As to `CCCn1nccc1C(=O)Nc1nc(C)c(C)s1`, the INHIBITION is given as -44.44%.

With `CN(C)Cc1nc(C(C)(C)NC(=O)C2CC(=O)N(CC3CC3)C2)no1` (configuration not stated), the INHIBITION is 17.39%.

Regarding `Cc1cc(F)c(S(=O)(=O)N(C)CCn2cccn2)cc1F`, the INHIBITION turned out to be 50.03%. Next, `Cc1cnn(CC(C)NCc2nc(-c3ccoc3)no2)c1` (configuration not stated): 59.68%. In the case of `O[C@@H]1C[C@@H](c2nc(Cc3ccccc3)no2)N(Cc2ccc(F)cc2)C1` it was 30.63%; in that of `Cc1cc(C(=O)N2CCN(S(C)(=O)=O)[C@@H](C)C2)c(F)cc1F`, 1.27%; in that of `Cc1ccc(S(=O)(=O)N2CCC(N3CCCCC3)CC2)cc1C`, -25.62%. As for `O=C(COc1ccc2cccnc2c1)N1CCN[C@H]2CS(=O)(=O)C[C@H]21`, the INHIBITION is reported as -7.4%.

Turning to `CCN1C(=O)CCC12CCCN(CCc1ccccc1)C2` (configuration not stated), the INHIBITION turned out to be 56.76%. As to `CC(=O)NCC(=O)N1CCCC1c1ccc(CN2CCOCC2)cn1` (configuration not stated), the INHIBITION was 26.22%. In the case of `N#CCCN(C(=O)CN1CCCC1c1ccsc1)c1ccccc1F` (configuration not stated) it was 73.05%; in that of `CCN(CC)C(CNC(=O)c1ccnc(N(C)C)c1)c1ccsc1` (configuration not stated), 86.89%. Next, `Cc1ncsc1COC(=O)c1cccc2c1OCCO2`: 38.1%; `c1csc(C(CNCc2cccc3c2OCO3)N2CCOCC2)c1` (configuration not stated): 42.62%; `CCc1ccc(CN2CCc3ncnc(N4CCOCC4)c3CC2)o1`: -21.37%. In the case of `CN(C)C(=O)NCc1cc2n(n1)CCCN(CC1[C@H]3CNC[C@@H]13)C2` (some centres not stated) it was 14.46%.

Consider `O=C1NC2(CCN(Cc3cccs3)CC2)CC1c1ccncc1` (configuration not stated), for which the INHIBITION is given as -13.79%.

For the compound `COc1ccnc(N2CCN(C(=O)Cc3ccc(C)s3)CC2)n1`, the INHIBITION is -9.9%. Next, `COC1CN(C(=O)OCC(C)C)CCC(=O)N(C)c2ccccc21` (configuration not stated): -16.76%; `CNC(=O)c1cccc(C2CNCCN2C(=O)c2ccn(C)n2)c1` (configuration not stated): 24.56%; `O=C(CN1CCC(Nc2ncccn2)CC1)Nc1ccccc1`: 36.28%. Next, `COc1ccc(C2(C(=O)N3CC(c4cccnc4)C3)CC2(C)C)cc1` (configuration not stated): 60.13%; `CS(=O)(=O)NCc1cnc2n1CCN(Cc1cccnc1)CC2`: 8.36%; `CC(=O)N1CCC2(CCN(S(=O)(=O)c3ccccc3)CC2)C1`: 11.18%. As to `CCOCC1CN(c2ccc(C)nn2)Cc2nn(CC)cc21` (configuration not stated), the INHIBITION was determined as -3.19%. Next, `Cc1ccc2[nH]c([C@H]3CCN(CC4CCCCC4)C3)nc2c1`: 63.89%; `Cc1cnc(CN(Cc2ccc(Cl)s2)C2CCN(C)C2)o1` (configuration not stated): 14.83%.

Regarding `CCOc1ccccc1C(CC(=O)Nc1nc(C)cs1)NC(C)=O` (configuration not stated), the INHIBITION is recorded as 67.59%.

Regarding `Cc1ccc(CNC(=O)CCNS(C)(=O)=O)cc1`, the INHIBITION stood at 13.36%. In the case of `CNS(=O)(=O)c1csc(C(=O)N(C)Cc2sccc2C)c1` it was 46.97%; in that of `CC(C#N)NS(=O)(=O)c1cccc(C(C)C)c1` (configuration not stated), 69.67%; in that of `COCCNc1ccccc1CNC(=O)C1CCCOC1` (configuration not stated), -4.26%. Next, `O=C(NCCN1CCCC(CO)C1)c1ccc2sccc2c1` (configuration not stated): 13.99%; `O=C(NCC1CC1)C1CCC2(CN(C(=O)c3ccno3)C2)O1` (configuration not stated): -33.57%; `O=C(NCC(=O)N1CCc2ccccc2C1)c1cnccn1`: 23.94%.

`COC(=O)C(NC(=O)CC(C)C)c1cc(F)ccc1F` (configuration not stated): the INHIBITION is reported as 29.12%. For the compound `CCc1nnc(SC2CCCN(c3cnn(C)c3)C2=O)n1C` (configuration not stated), the INHIBITION is reported as 11.87%.

In the case of `CC(=O)NC1CCCN(Cc2ccc(OCc3ccccn3)cc2)C1` (configuration not stated), the INHIBITION is on record as 57.92%. Next, `NC(=O)c1cn(CC2CC2)c(C2CC2)n1`: -4.87%; `Cc1nc(C)n(CC2CCCN(Cc3nc(C4CC4)no3)C2)n1` (configuration not stated): -38.96%.

Regarding `NC(=O)c1cc(C2CCCN(Cc3ccc4c(c3)OCCO4)C2)n[nH]1` (configuration not stated), the INHIBITION was determined as -16.03%. For `Cc1cc(C)n(CCC2CC(=O)Nc3cc(O)c(C)cc32)n1` (configuration not stated), the INHIBITION is -32.52%. Next, `O=C(COC[C@]12COC[C@H]1CN(C1CCC1)C2)N1CCCC1`: -37.65%; `Cn1c2ncccc2c(=O)n1CC(=O)NCCC1=CCCCC1`: 54.49%.
